An excerpt weighted towards active compounds, which were near 1.3% of everything screened.
CtBP-E1A inh: inhibitors of CtBP/E1A interaction; 340,000 compounds, 0.49% hits; activity change, % (concentration not given with the values); AlphaScreen GST-E1A/His-CtBP binding, 1536-well; hits give low values; AID 651724
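AlphaScreen with 125 nM GST-E1A and 125 nM His-CtBP (5X stocks) in Tris pH 8.0, 300 mM NaCl, BSA, Tween 20, TCEP. Compounds preincubated 2 h at 37 deg C, then glutathione donor/nickel acceptor beads added for 1 h at 37 deg C in dark.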
Akt phos inh: blocks phosphorylation of Akt | 360,000 compounds, 0.32% hits | Neuro2A IGF-stimulated pAkt S473 HTRF, 20 min; hits give low values | activity change, % for hits at 50 µM | AID 651550; in the data active means activity change below about -80%; inconclusive means mostly about -51% to -80%
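Single-point screen (50 µM final compound) in Neuro2A cells stimulated 20 min with 6 nM IGF at 37 deg C. After lysis, Ser473-phosphorylated Akt read by HTRF (ex 330 nm, em 615/665 nm) as the 665/615 ratio.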
CCT modulator: cytosolic chaperonin activity modulation | purified chaperonin ATPase assay, HTRF ADP detection, 30 min | activity change, % (concentration not given with the values), hits read low | 360,000 compounds, 0.3% hits; in the data active means activity change below about -30%
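Nucleotide hydrolysis assay: TRiC at 20–40 nM final (set by batch activity) with 10 uM ATP, 30 min at 37 °C, in presence of 76 uM compound. Detection by competitive ADP HTRF, 30 min ambient.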
Six1-Eya2 blk: inhibitors of human Six1/Eya2 interaction | Q15475+O00167 | AlphaScreen GST-Six1/His-Eya2 binding, biochemical; hits give low values | activity change, % (concentration not given with the values) | 360,000 compounds, 0.56% hits | AID 651725
Target sequence (O00167 whole entry, looked up): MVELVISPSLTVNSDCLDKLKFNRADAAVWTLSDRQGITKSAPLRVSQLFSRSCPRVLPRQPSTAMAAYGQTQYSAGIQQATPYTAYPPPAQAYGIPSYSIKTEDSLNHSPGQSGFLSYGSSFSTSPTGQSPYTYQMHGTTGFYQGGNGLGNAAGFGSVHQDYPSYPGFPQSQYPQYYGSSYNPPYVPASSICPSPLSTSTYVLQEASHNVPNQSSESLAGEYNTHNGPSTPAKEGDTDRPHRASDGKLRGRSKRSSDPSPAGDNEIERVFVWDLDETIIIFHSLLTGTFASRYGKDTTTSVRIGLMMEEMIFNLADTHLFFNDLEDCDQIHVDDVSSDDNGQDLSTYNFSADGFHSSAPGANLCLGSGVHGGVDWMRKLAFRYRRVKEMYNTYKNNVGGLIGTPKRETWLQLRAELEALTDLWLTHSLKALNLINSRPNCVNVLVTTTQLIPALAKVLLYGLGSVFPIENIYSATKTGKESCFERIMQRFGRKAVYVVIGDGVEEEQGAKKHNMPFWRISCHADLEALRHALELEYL
Target sequence (Q15475 whole entry, looked up): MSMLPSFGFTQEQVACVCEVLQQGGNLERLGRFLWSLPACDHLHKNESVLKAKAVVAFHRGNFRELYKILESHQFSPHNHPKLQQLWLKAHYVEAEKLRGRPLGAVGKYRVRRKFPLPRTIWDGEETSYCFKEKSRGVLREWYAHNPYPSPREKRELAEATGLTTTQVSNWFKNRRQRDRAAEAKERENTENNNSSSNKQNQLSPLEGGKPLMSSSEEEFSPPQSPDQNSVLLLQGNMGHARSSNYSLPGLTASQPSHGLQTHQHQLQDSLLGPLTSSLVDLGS
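AlphaScreen with GST-Six1 and His-Eya2 (5X mix: 250 nM and 500 nM), glutathione donor and nickel acceptor beads; buffer 50 mM Tris pH 8.0, 300 mM NaCl, 1 mM TCEP; 1 h at 37 C in the dark.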
* hit, by the source's call; i = inactive; ? = inconclusive; . = not tested or not shown; ! = a repeat was not active. Unless noted, no stated cut-off is given here; in the data, active means activity change below about -65%; inconclusive means mostly about -30% to -63%; inactive means weaker than that. On the % scale 0 is the no-effect control and ±100 the full control effect.

SMILES | CtBP-E1A inh | Akt phos inh | CCT modulator | Six1-Eya2 blk
CCCCNc1c(-c2cccc(-c3ccc(OC)cc3)c2)nc2cc(C)ccn12 | . | i | -1.8 | -17.5
CCN(CC)S(=O)(=O)c1ccc(N2CCCC2)c(NC(=O)Cc2cc(OC)c(OC)c(OC)c2)c1 | -4.8 | i | -1.9 | 5.1
CC(=O)N/N=C/c1c(C)[nH]n(-c2ccccc2)c1=O | -67.6* | i | -0.1 | -73.3*
COc1ccc(NC(=O)c2cccnc2NCCc2ccccc2)cc1 | 7.0 | i | -3.4 | 1.9
CS(=O)(=O)N(CCc1ccccc1)CC(=O)NCc1cccnc1 | 6.9 | -108.1%* | -1.9 | 14.1
COc1ccccc1[C@@]1(C)ON(c2ccccc2C(F)(F)F)C1=O | -20.6 | i | -1.3 | 17.6
Cc1ccc2c(c1C)NC(C(=O)O)C1CC=CC21 (stereo not given) | -5.7 | i | 0.1 | -25.6
N#Cc1ccc(Oc2cccc3cccnc23)c([N+](=O)[O-])c1 | -26.8 | i | -1.5 | -5.5
CCN(Cc1nc(-c2ccccc2)no1)C(=O)c1ccoc1C | 9.6 | i | 1.2 | -7.6
c1ccc(NCc2cccnc2)cc1 | 8.1 | i | -120.8* | -2.0
O=C(Cn1c(=O)cnc2ccccc21)Nc1ccccc1N1CCOCC1 | -4.8 | i | 2.7 | 24.8
CCOc1ccc(S(=O)(=O)Nc2ccc(O)c(Sc3ncn[nH]3)c2)cc1 | -4.8 | i | -38.4* | -2.6
CCN(CC(=O)Nc1ccc(NC(C)=O)cc1)C(=O)c1cccnc1Sc1ccc(C)c(C)c1 | -0.1 | i | 0.3 | -29.0
Cn1cc(-c2csc(C(O)(c3ccccc3)C(F)(F)F)n2)cn1 (stereo not given) | 1.5 | i | -2.0 | 4.9
COc1ccc2oc(C(=O)OCC(=O)N(C)C3CCCCC3)c(C)c2c1 | 6.2 | i | -0.3 | -3.6
CC(C)NC(=O)C1(C)CN(S(C)(=O)=O)CC(=O)N1Cc1cccs1 (stereo not given) | 7.2 | i | . | 24.3
CC(C)c1nc(SCC(=O)Nc2ccc(C(=O)O)cc2)c2c3c(sc2n1)CCCC3 | -15.9 | i | -10.8 | -82.6*
CC(C)C[C@@H](COCc1ccc([N+](=O)[O-])cc1)N1CCN(C(=O)c2ccc(C(F)(F)F)cc2)CCC1=O | -90.0* | i | 2.1 | -68.5*
Cc1ccc(N2CCOCC2)c2c1C(=O)c1ccccc1C2=O | ? | i | -0.2 | -75.9*
CC(C)C[C@@H](COCc1ccc(Cl)cc1)N1CCN(C(=O)c2ccc(C(F)(F)F)cc2)CCC1=O | 7.7 | i | -0.7 | -0.9
O=C(Oc1cccc2cccnc12)c1cccc([N+](=O)[O-])c1 | -74.8* | i | 1.8 | -68.9*
Cc1sc2nc(SCC(=O)Nc3ccc(Cl)c(C(=O)O)c3)[nH]c(=O)c2c1C | 7.2 | i | -4.6 | 6.3
Cc1noc(C)c1S(=O)(=O)NC(=O)C1(C)CCN1C(=O)c1ccccc1CCc1ccccc1 (stereo not given) | 10.2 | i | 0.3 | 1.2
COC(=O)C(O)(NC(=O)NC(C)=O)C(F)(F)F (stereo not given) | 3.3 | i | -56.3* | 19.0
Cc1[nH]n(-c2ccccc2)c(=O)c1/C=N/NC(=O)C(C)C | 20.7 | i | -0.7 | ?
SMILES | CtBP-E1A inh | Akt phos inh | CCT modulator | Six1-Eya2 blk
O=c1c2[nH]c3ccccc3c2ncn1Cc1ccncc1 | -6.6 | -94.4%* | 2.3 | -4.9
CCN1/C(=C/C(C)=C/c2sc3ccccc3[n+]2CC)Sc2ccccc21 | ? | i | -0.2 | -80.1*!
O=C(NCC(F)(F)F)C1C(=O)Nc2ccccc2C(=O)N1Cc1ccccc1 (stereo not given) | 15.8 | i | . | 4.8
Cc1cc(=O)oc(C)c1C(=O)NCc1ccccn1 | ? | i | -0.2 | -81.1*
C=CCn1c(-c2csc(-c3ccccc3)n2)n[nH]c1=S | -3.1 | -106.2%* | -1.4 | 2.6
O=C1NCCCC1C(=O)Nc1cccc(C(F)(F)F)c1 (stereo not given) | -6.6 | -102.4%* | -0.1 | 11.3
O=C(O)c1cc(O)c2c(c1)[C@H]([C@H]1c3cc(C(=O)O)cc(O)c3C(=O)c3c(O[C@@H]4O[C@H](CO)[C@@H](O)[C@H](O)[C@H]4O)cccc31)c1cccc(OC3O[C@H](CO)[C@@H](O)[C@H](O)[C@H]3O)c1C2=O (stereo not given in full) | ? | i | -0.1 | -73.6*
O=C(Cn1cnc([N+](=O)[O-])n1)N/N=C/c1cc(Cl)ccc1O | -94.1* | i | -3.2 | -92.0*
CCOC(=O)C1CCN(C(=O)CCCn2nc(C)c3c(C)n(-c4ccc(C)cc4)nc3c2=O)CC1 | -7.6 | i | 0.4 | -1.4
CSCCC(NC(=O)OC(C)(C)C)C(=O)Oc1ccc2c(=O)c(-c3ccc4c(c3)OCCO4)coc2c1 (stereo not given) | -7.2 | -84.7%* | -1.3 | 2.8
CN(C)C(=O)c1ccc2c(c1[N+](=O)[O-])C(=O)c1ccccc1C2=O | -16.5 | i | 2.1 | -20.7
O=C(CSc1cccc2cccnc12)Nc1ccc(S(=O)(=O)N2CCOCC2)cc1 | -92.6* | i | -1.7 | -88.2*
COc1ccc(C(=O)N=C2SC3CS(=O)(=O)CC3N2c2ccc(N(C)C)cc2)cc1OC (stereo not given) | . | . | -59.5* | 21.2
COc1ccc(C(=O)Nc2cc(C(=O)O)cc(C(=O)O)c2)cc1Cl | . | i | -0.5 | -4.4
Cc1csc(NC(=O)c2ccccc2O)n1 | -4.3 | -98.8%* | 2.5 | 1.9
CCOCCCNC(=O)C(c1ccc(OC)cc1)N(Cc1ccc2c(c1)OCO2)C(=O)c1cnccn1 (stereo not given) | 5.0 | i | -64.7* | 7.5
O=c1c2cccnc2[nH]c(=S)n1CCCN1CCN(c2ccc(F)cc2)CC1 | 6.1 | -110.8%* | 0.7 | -0.3
CCCC(C(=O)NC1CCCC1)N(Cc1ccccc1Cl)C(=O)c1snc(C(N)=O)c1N (stereo not given) | 7.1 | i | 1.8 | 8.2
CC(C)(C)NC(=O)COc1ccccc1C#N | 0.0 | i | 0.2 | 0.2
O=C(N/N=C/C(Br)=C/c1ccccc1)c1ccccc1[N+](=O)[O-] | -92.5* | i | 0.8 | -21.4
O=C(C(O)c1ccccc1)N1CCN(S(=O)(=O)c2ccc(F)c(F)c2)CC1 (stereo not given) | 0.9 | i | . | 7.7
COc1ccccc1C(=O)N/C(=C\c1ccccc1)C(=O)NCc1ccco1 | 0.9 | i | -1.5 | -6.5
NC(=O)c1ccc(Nc2nnc(-c3ccc(O)cc3)c3ccccc23)cc1 | -3.4 | i | -11.1 | ?
O=C(CCS(=O)(=O)c1ccc(Br)cc1)NCc1ccc(F)cc1 | . | . | -79.8* | -23.4
CC1Sc2ccc(S(=O)(=O)N3CCC(C(=O)NCc4ccccc4)CC3)cc2NC1=O (stereo not given) | 3.2 | i | -0.2 | 0.5
SMILES | CtBP-E1A inh | Akt phos inh | CCT modulator | Six1-Eya2 blk
CCCCC1Cc2[nH]c(=S)[nH]c(=O)c2C(C(C)C)O1 (stereo not given) | -21.2 | i | -1.8 | 7.4
CN(C)c1ccc2c(=O)c3ccccc3oc2n1 | -11.1 | i | -2.2 | -17.6
O=C(O)CCCC(=O)N1CCN(c2nc(-c3ccccc3Cl)c3cc(Br)ccc3n2)CC1 | . | i | 0.5 | -2.0
CC1CCN(c2ccc(NC(=O)c3ccc(Br)o3)cc2)CC1 | -3.7 | i | -2.0 | -19.4
COc1ccc(NC(=O)CN(C)C(=O)CCC2CCCC2)cc1 | 2.1 | i | -35.9* | 4.1
Cc1coc2c(C)c3oc(=O)c(CCC(=O)N[C@@H](C)C(=O)N[C@@H](Cc4ccccc4)C(=O)O)c(C)c3cc12 | -80.1* | i | 1.7 | -69.4*
CCCC(=O)Oc1ccc(C2NC(=O)c3ccccc3O2)cc1OC (stereo not given) | 2.7 | i | -4.6 | -1.4
N#Cc1ccccc1OCC(=O)NC(N)=O | 5.8 | -110.6%* | -3.8 | -2.1

Screens as filed in PubChem BioAssay.
